Several values for one entry are separate records, joined by “and”; a condition that tells them apart may be missing. Equal values may be shown once. About 2,000 (36%) of roughly 5,500 compounds were called active. Roughly 18% stayed inconclusive and do not appear here. Rule as the data show it: active = normalized growth mostly below about 0.91 (no sharp cut-off); inconclusive = no clear call, values can overlap the other calls; inactive = mostly above about 0.92. Some of the results follow.
Assay: chemical genetic growth profiling, strain panel (AID 1159580);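 also: tested at 20 µM; growth read once vehicle control cultures reached saturation at 30 °C; 1 = growth at the plate median or of vehicle wells; lower values mean less growth of the strain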
Details: S. cerevisiae deletion strains, growth OD

Measured: normalized growth

Nc1ccc(C(=O)NCC(=O)O)cc1
inactive: locus YAL021C, strain ccr4, hits give low values 1.02 | locus YAL026C, strain drs2, hits give low values 1.02 | locus YAL030W, strain snc1, hits give low values 0.998 | locus YBL061C, strain skt5, hits give low values 1.01 | locus YBR009C, strain hhf1, hits give low values 1.01 | locus YBR021W, strain FUR4, hits give low values 1.01 | locus YBR023C, strain chs3, hits give low values 1.02 | locus YBR171W, strain sec66, hits give low values 1.02 | locus YBR229C, strain ROT2, hits give low values 1 | locus YBR231C, strain swc5, hits give low values 1.01 | locus YBR279W, strain paf1, hits give low values 1.01 | locus YCL011C, strain gbp2, hits give low values 1.02 | locus YCL016C, strain dcc1, hits give low values 1.02 | locus YCL029C, strain bik1, hits give low values 1 | locus YCL069W, strain vba3, hits give low values 1 | locus YCR088W, strain abp1, hits give low values 1.01 | locus YDL005C, strain med2, hits give low values 1.01 | locus YDL035C, strain GPR1, hits give low values 1.01 | locus YDL040C, strain nat1, hits give low values 1 | locus YDL074C, strain BRE1, hits give low values 0.992 | locus YDL101C, strain DUN1, hits give low values 1 | locus YDL134C, strain PPH21, hits give low values 1.01 | locus YDL185W, strain tfp1, hits give low values 1.01 | locus YDL192W, strain arf1, hits give low values 1.01 | locus YDR001C, strain nth1, hits give low values 1.01 | locus YDR069C, strain doa4, hits give low values 1 | locus YDR101C, strain arx1, hits give low values 0.993 | locus YDR137W, strain rgp1, hits give low values 1.02 | locus YDR150W, strain NUM1, hits give low values 1.01 | locus YDR159W, strain sac3, hits give low values 0.979 | locus YDR162C, strain NBP2, hits give low values 1.01 | locus YDR195W, strain ref2 0.999 | locus YDR297W, strain sur2, hits give low values 1.02 | locus YDR318W, strain mcm21, hits give low values 1.02 | locus YDR334W, strain swr1, hits give low values 1.04 | locus YDR335W, strain msn5, hits give low values 1.02 | locus YDR388W, hits give low values 1 | locus YDR392W, strain spt3, hits give low values 1.03 | locus YDR502C, strain sam2, hits give low values 1.01 | locus YEL003W, strain gim4, hits give low values 1.02 | locus YEL037C, strain rad23, hits give low values 0.998 | locus YEL061C, strain CIN8 (second series), hits give low values 1.01 | locus YEL061C, strain CIN8, hits give low values 1 | locus YER015W, strain faa2, hits give low values 0.996 | locus YER016W, strain bim1, hits give low values 1.02 | locus YER110C, hits give low values 1.02 | locus YER111C, strain swi4, hits give low values 0.996 | locus YER155C, strain BEM2 (second series), hits give low values 1.02 | locus YER155C, strain BEM2, hits give low values 0.994 | locus YER167W, strain BCK2, hits give low values 1.01 | locus YFR010W, strain ubp6, hits give low values 0.999 | locus YGL078C, strain dbp3, hits give low values 1.02 | locus YGL086W, strain mad1, hits give low values 1.01 | locus YGL167C, strain pmr1, hits give low values 1.02 | locus YGL173C, strain kem1, hits give low values 1.01 | locus YGL227W, strain vid30, hits give low values 1 | locus YGL240W, strain doc1, hits give low values 0.993 | locus YGL248W, strain PDE1, hits give low values 0.992 | locus YGL253W, strain hxk2, hits give low values 1.02 | locus YGR135W, strain pre9, hits give low values 1.04 | locus YGR229C, strain SMI1, hits give low values 0.99 | locus YGR252W, strain gcn5, hits give low values 1.01 | locus YHR013C, strain ard1, hits give low values 1.03 | locus YHR027C, strain rpn1, hits give low values 1.02 | locus YHR030C, strain SLT2, hits give low values 1.01 and 0.968 | locus YHR079C, strain IRE1 (second series), hits give low values 1.01 | locus YHR079C, strain IRE1, hits give low values 0.971 | locus YHR094C, strain hxt1, hits give low values 1.01 | locus YHR129C, strain ARP1, hits give low values 1 | locus YHR142W, strain chs7, hits give low values 1.02 | locus YHR200W, strain rpn10, hits give low values 1.02 | locus YIL066C, strain RNR3, hits give low values 1 | locus YIL073C, strain SPO22, hits give low values 1.05 | locus YIL125W, strain kgd1, hits give low values 1.01 | locus YIR030C, strain dcg1, hits give low values 1 | locus YJL092W, strain hpr5, hits give low values 1.02 | locus YJL095W, strain BCK1 (second series), hits give low values 1.01 | locus YJL095W, strain BCK1, hits give low values 0.985 and 0.967 | locus YJL115W, strain asf1, hits give low values 1.02 | locus YJL129C, strain trk1, hits give low values 1.02 | locus YJL134W, strain LCB3, hits give low values 1 | locus YJL154C, strain vps35, hits give low values 1 | locus YJL164C, strain tpk1, hits give low values 1.01 | locus YJL166W, strain qcr8, hits give low values 1.03 | locus YJL168C, strain set2, hits give low values 1 | locus YJL187C, strain SWE1 (second series), hits give low values 0.982 | locus YJR043C, strain POL32, hits give low values 1.01 | locus YJR066W, strain TOR1, hits give low values 0.928 | locus YJR075W, strain HOC1, hits give low values 0.999

Reference: PubChem BioAssay AID1159580 (chemical genetic matrix, 2015)
